Reference: PubChem BioAssay (NCATS)
Results filed as inconclusive are left out. The source made the active and inactive calls. Calls come from the whole dose curve; as a rule, active = well fitted curve in the direction sought with a large enough effect; inconclusive = small, poorly fitted or top-dose-only effect, or another doubt; inactive = no such curve, though single readings can be large; an effect the other way counts as inactive or inconclusive.

Assays:
[1] = qHTS of pediatric cancer cell lines to identify multiple opportunities for drug repurposing: Primary screen for SK-N-MC cells (AID 1347093); note: potency is the fitted concentration of half-maximal effect
Outline: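 Metabolically active cells were quantified by ATP-dependent luminescence (CellTiter-Glo, 15 min at room temperature) following 48 h treatment. Cells had been plated at 500-1,000 per well and settled for 5 h beforehand.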

[2] = qHTS of pediatric cancer cell lines to identify multiple opportunities for drug repurposing: Primary screen for U-2 OS cells (AID 1347096); note: nearly all actives have a fitted effect of over 50% in size
Outline: (§1)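 Viability after 48 h compound treatment at 37C, 500-1,000 cells/well, read as ATP luminescence with CellTiter-Glo. Primary screens used 11-point (MIPE, 0.78 nM-46 µM) or 8-point (NPC, 0.59 nM-46 µM) final concentrations; follow-up screens used 11-point dilutions.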

[3] = qHTS of pediatric cancer cell lines to identify multiple opportunities for drug repurposing: Primary screen for Saos-2 cells (AID 1347097); note: nearly all actives have a fitted effect of over 40% in size; note: potency is the fitted concentration of half-maximal effect
Outline: (§2)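 Phenotypic viability qHTS, 48 h compound exposure, CellTiter-Glo luminescence read-out; multi-concentration dosing so that potency and efficacy derive directly from the primary screen's curves.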

[4] = qHTS of pediatric cancer cell lines to identify multiple opportunities for drug repurposing: Primary screen for SK-N-SH cells (AID 1347098); note: nearly all actives have a fitted effect of over 65% in size; note: potency is the fitted concentration of half-maximal effect
Outline: (§3)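 Cells (500-1,000/well) rested 5 h, then received compounds for 48 h; metabolically active cells were measured by CellTiter-Glo luminescence. Final concentrations spanned up to 46 µM (MIPE, 11-point) or 0.59 nM-46 µM (NPC, 8-point) in primary screens, 11-point in follow-ups.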

[5] = qHTS of pediatric cancer cell lines to identify multiple opportunities for drug repurposing: Primary screen for NB1643 cells (AID 1347099); note: nearly all actives have a fitted effect of over 50% in size; note: potency is the fitted concentration of half-maximal effect
Outline: as §2

[6] = qHTS of pediatric cancer cell lines to identify multiple opportunities for drug repurposing: Primary screen for BT-37 cells (AID 1347094); note: potency is the fitted concentration of half-maximal effect
Outline: as §2

[7] = qHTS of pediatric cancer cell lines to identify multiple opportunities for drug repurposing: Primary screen for BT-12 cells (AID 1347101); note: nearly all actives have a fitted effect of over 25% in size; note: potency is the fitted concentration of half-maximal effect
Outline: as §3

[8] = qHTS of pediatric cancer cell lines to identify multiple opportunities for drug repurposing: Primary screen for Rh18 cells (AID 1347102); note: nearly all actives have a fitted effect of over 65% in size; note: potency is the fitted concentration of half-maximal effect
Outline: as §1

[9] = qHTS of pediatric cancer cell lines to identify multiple opportunities for drug repurposing: Primary screen for NB-EBc1 cells (AID 1347095); note: potency is the fitted concentration of half-maximal effect
Outline: as §2

[10] = qHTS of pediatric cancer cell lines to identify multiple opportunities for drug repurposing: Primary screen for LAN-5 cells (AID 1347100); note: potency is the fitted concentration of half-maximal effect
Outline: as §1

Measured: Potency

C=C[C@@H]1CN2CCC1C[C@@H]2[C@@H](O)c1ccnc2ccccc12 (some centres not stated)
inactive: [2]
active: [1] 9.35 µM | [3] 26.4 µM | [4] 30.4 µM | [5] 10.5 µM

CC(=O)OCC1=C(C(=O)O)N2C(=O)[C@@H](N)[C@@H]2SC1
inactive: [2] | [8]
active: [1] 23.5 µM | [6] 1.22 µM | [3] 0.935 µM | [7] 1.37 µM

O=C(Oc1ccc([N+](=O)[O-])cc1)N1CCC(C(O)(c2ccc3c(c2)OCO3)c2ccc3c(c2)OCO3)CC1
active: [1] 16.6 µM
not listed: [5] | [6] | [8]
inactive: all other assays above

CN1[C@H]2CC(O)C[C@H]1[C@H]1O[C@H]12 (some centres not stated)
inactive: [2]
active: [1] 9.35 µM | [3] 13.2 µM | [5] 20.9 µM

CN1CCN(c2ccc([N+](=O)[O-])c3no[n+]([O-])c23)CC1
inactive: [2] | [4]
active: [1] 18.7 µM | [3] 26.4 µM

CCCC[N+]1(C)[C@H]2CC(OC(=O)[C@H](CO)c3ccccc3)C[C@H]1[C@H]1O[C@H]12 (some centres not stated)
not listed: [6]
inactive: all other assays above

CCOC(=O)c1c(C(C#N)=CN)c2ccc(Cl)c(Cl)c2n1C
active: [1] 18.7 µM
inactive: [6] | [2] | [10] | [7] | [8]

COc1ccc(C(c2ccc(OC)cc2)C(Cl)(Cl)Cl)cc1
active: [1] 42.8 µM | [9] 13.5 µM | [3] 30.3 µM | [4] 49.8 µM | [5] 42.8 µM

O=c1[nH]c2ccccc2n1C1CCN(Cc2ccc(-c3[nH]c4cc5ncnc5cc4nc3-c3ccccc3)cc2)CC1
inactive: [4]
active: [1] 0.833 µM | [9] 20.9 µM | [3] 16.6 µM | [5] 20.9 µM | [10] 14.8 µM

COC1=C[C@@H]2[C@@H]3Cc4ccc(OC)c(O)c4[C@]2(CCN3C)CC1=O
active: [1] 13.2 µM | [9] 20.9 µM | [4] 6.07 µM | [5] 5.9 µM
inactive: [2] | [3] | [7] | [8]

S=C(SSC(=S)N1CCCCC1)N1CCCCC1
active: [1] 0.0376 µM | [6] 0.309 µM | [3] 0.0376 µM | [5] 0.0944 µM | [10] 0.168 µM | [8] 0.0299 µM

C[C@]12CC[C@H]3[C@@H](CCC4=CC(=O)CC[C@@]43C)[C@H]1CC[C@H]2O
not listed: [6]
inactive: all other assays above

COc1cc([C@@H]2c3cc4c(cc3[C@@H](O)C3COC(=O)C32)OCO4)cc(OC)c1O (some centres not stated)
active: [1] 0.0469 µM | [9] 0.0066 µM | [3] 0.0209 µM | [5] 6.62 µM | [10] 0.0132 µM
inactive: [2] | [8]
